Results on 18 compounds are retold here after PubChem BioAssay (NCI).

This is part of a sample that, as a whole, favours compounds with a hit. Of some 79,000 tested, about 15% had one in any assay. A number with no mark means an inactive call. Cut-off read from the data, not from the text of the source: active = growth inhibition above about 70%; inactive = the rest.

This assay is described as follows: NCI Yeast Anticancer Drug Screen. Data for the bub3 strain (AID 167). The note with it: S. cerevisiae bub3 mutant strain, at 50.0 µM, active compounds read high. A digest of the protocol:
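Compounds were applied to a genetically altered yeast strain carrying a cell-cycle control defect. Growth inhibition was scored against vehicle-treated controls.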
As to `COC1CC(NC(=O)c2ccccc2)C(O)C(C)O1` (stereo not drawn), the growth inhibition was 0.8%.
Consider `C1CCN=C(N2CCCCCC2)CC1`, for which the growth inhibition was 13.6%.
As for `O=C(O)CC1(c2ccccc2)CCCCC1`, the growth inhibition is 46.8%.
For `C#CC(C)(C)Oc1cc(O)c2c(=O)c3ccccc3n(C)c2c1`, the growth inhibition was 0.2%.
The value for `O=C(CCSC(=S)Nc1ccc(Cl)cc1)NNc1ccccc1` was 6.6%; that for `CCCCCCCCCCCCSC1=C(OC)C(=O)C(OC)=C(OC)C1=O` was -1.35%; that for `CC1=C(O)c2cc3c(cc2C(=O)C1=O)OCO3` was -18.4%.
Under `Cc1ccc(-c2nc(-c3nccc4ccccc34)oc2-c2ccccc2)cc1` stands -29.7%; under `CCCN(CCN(CC)CC)C(=O)N(CC)CC`, 6.35%.
For `C=CCOC(=O)NC(CCC(=O)OC)C(=O)O` (stereo not drawn), the growth inhibition is -2.45%.
Turning to `O=C1CCC(=O)N1Cc1ccccc1N=[N+]([O-])c1ccccc1CN1C(=O)CCC1=O`, the growth inhibition was -19.5%.
Under `CC12CC(=O)C3C(CCC4=CC(=O)CCC43C)C1CC=C2CC(=O)O` (stereo not drawn) stands -5.15%; under `CC(C)C(=O)/C=C/c1ccc(Br)cc1`, -14.8%; under `O=C(O)C1CC=CCC1C(=O)Nc1cccc(O)c1` (stereo not drawn), -40%.
The value for `Cc1ccc(S(=O)(=O)Nc2ccc(O)cc2)cc1` was -7.6%.
The value for `Cc1cc(/C=N/NC(=O)c2ccccc2NC(=O)c2ccccc2Cl)ccc1O` was 9.1%; that for `COc1ccc(N2NC(c3ccccc3)(c3ccccc3)C(C)C2=O)cc1` (stereo not drawn) was 51.2%.
Consider `Fc1ccccc1/C=C/c1cnnc2ccccc12`, for which the growth inhibition was 5.2%.
